“And” between values parts separate entries of the source, which are not always exact repeats. Equal values may be shown once. More than one record can exist for a structure, and the calls need not agree. The source made the active and inactive calls. Rule for the calls: active = hit-call score of the fitted dose curve at least 0.9, where 1 is the maximum; inactive = score below 0.9.
Tests used:
[1] = read-out: Interleukin-8 (IL8), CXCL8 (gene 3576); experiment: BSK_CASM3C_IL8: BioMAP Diversity Plus: CASM3C Assay for Interleukin-8 (IL8) Biomarker Activity (AID 2283042); conditions: primary human coronary artery smooth muscle cells; actives raise or lower the signal;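 note: IL-8 protein level quantified by ELISA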
[2] = read-out: Human Leukocyte Antigen - DR isotype (HLADR), HLA-DRA (gene 3122); experiment: BSK_CASM3C_HLADR: BioMAP Diversity Plus: CASM3C Assay for Human Leukocyte Antigen - DR isotype (HLADR) Biomarker Activity (AID 2283043); conditions: primary human coronary artery smooth muscle cells; actives raise or lower the signal;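 note: cell-surface HLA-DR protein level quantified by ELISA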
[3] = read-out: Macrophage colony-stimulating factor (MCSF), CSF1 (gene 1435); experiment: BSK_CASM3C_MCSF: BioMAP Diversity Plus: CASM3C Assay for Macrophage colony-stimulating factor (MCSF) Biomarker Activity (AID 2283044); conditions: primary human coronary artery smooth muscle cells; actives raise or lower the signal;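 note: M-CSF protein amount quantified by ELISA after 24 h exposure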
[4] = read-out: Low-density lipoprotein receptor (LDLR), LDLR (gene 3949); experiment: BSK_CASM3C_LDLR: BioMAP Diversity Plus: CASM3C Assay for Low-density lipoprotein receptor (LDLR) Biomarker Activity (AID 2283045); conditions: primary human coronary artery smooth muscle cells; actives raise or lower the signal;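 note: LDLR protein level on the cell surface quantified by ELISA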
[5] = read-out: Monocyte Chemoattractant Protein-1 (MCP1), CCL2 (gene 6347); experiment: BSK_CASM3C_MCP1: BioMAP Diversity Plus: CASM3C Assay for Monocyte Chemoattractant Protein-1 (MCP1) Biomarker Activity (AID 2283046); conditions: primary human coronary artery smooth muscle cells; actives raise or lower the signal;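 note: MCP-1 level quantified by ELISA 24 h after dosing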
[6] = BSK_CASM3C_Proliferation: Cell Proliferation Assessment in the BioMAP Diversity Plus: CASM3C Assay (AID 2283047); conditions: primary human coronary artery smooth muscle cells;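 note: sulforhodamine B total protein stain as relative cell number at 560 nm; sub-confluent cells exposed 48 h before staining; fitted both ways against DMSO so gain or loss of cell number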
[7] = read-out: Monokine induced gamma interferon (MIG), CXCL9 (gene 4283); experiment: BSK_CASM3C_MIG: BioMAP Diversity Plus: CASM3C Assay for Monokine induced gamma interferon (MIG) Biomarker Activity (AID 2283048); conditions: primary human coronary artery smooth muscle cells; actives raise or lower the signal;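 note: MIG protein level measured by ELISA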
[8] = read-out: serum amyloid A (SAA), SAA1 (gene 6288); experiment: BSK_CASM3C_SAA: BioMAP Diversity Plus: CASM3C Assay for serum amyloid A (SAA) Biomarker Activity (AID 2283049); conditions: primary human coronary artery smooth muscle cells; actives raise or lower the signal;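 note: SAA protein level quantified by ELISA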
[9] = BSK_CASM3C_SRB: Viability Assessment in the BioMAP Diversity Plus: CASM3C Assay (AID 2283050); conditions: primary human coronary artery smooth muscle cells;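 note: total protein by SRB staining as cytotoxicity measure in parallel cultures; cells exposed to compound for 24 h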
[10] = read-out: Thrombomodulin, THBD (gene 7056); experiment: BSK_CASM3C_Thrombomodulin: BioMAP Diversity Plus: CASM3C Assay for Thrombomodulin Biomarker Activity (AID 2283051); conditions: primary human coronary artery smooth muscle cells; actives raise or lower the signal;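 note: thrombomodulin protein level measured by ELISA 24 h after dosing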
[11] = read-out: Tissue Factor, F3 (gene 2152); experiment: BSK_CASM3C_TissueFactor: BioMAP Diversity Plus: CASM3C Assay for Tissue Factor Biomarker Activity (AID 2283052); conditions: primary human coronary artery smooth muscle cells; actives raise or lower the signal;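 note: cell surface tissue factor protein level read by ELISA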
[12] = read-out: Interferon-gamma inducible Protein 10 (IP10), CXCL10 (gene 3627); experiment: BSK_hDFCGF_IP10: BioMAP Diversity Plus: hDFCGF Assay for Interferon-gamma inducible Protein 10 (IP10) Biomarker Activity (AID 2283053); conditions: primary human foreskin fibroblasts; actives raise or lower the signal
Summary of the method: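 ELISA read-out of IP-10 (CXCL10) from primary human skin fibroblasts, 24 h after compound addition. Gain or loss of signal versus DMSO baseline, bidirectional curve fitting.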

[13] = read-out: Urokinase-type plasminogen activator receptor (uPAR), PLAUR (gene 5329); experiment: BSK_CASM3C_uPAR: BioMAP Diversity Plus: CASM3C Assay for Urokinase-type plasminogen activator receptor (uPAR) Biomarker Activity (AID 2283054); conditions: primary human coronary artery smooth muscle cells; actives raise or lower the signal;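 note: cell-surface uPAR protein level quantified by ELISA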
[14] = read-out: Vascular cell adhesion molecule 1 (VCAM1), VCAM1 (gene 7412); experiment: BSK_CASM3C_VCAM1: BioMAP Diversity Plus: CASM3C Assay for Vascular cell adhesion molecule 1 (VCAM1) Biomarker Activity (AID 2283055); conditions: primary human coronary artery smooth muscle cells; actives raise or lower the signal;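 note: VCAM-1 protein level quantified by ELISA on the cells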
[15] = read-out: Collagen III, COL3A1 (gene 1281); experiment: BSK_hDFCGF_CollagenIII: BioMAP Diversity Plus: hDFCGF Assay for Collagen III Biomarker Activity (AID 2283056); conditions: primary human foreskin fibroblasts; actives raise or lower the signal
Summary of the method: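 Response relative to DMSO, fitted in both directions, reflects ELISA-measured collagen III in human primary skin fibroblasts 24 h after compound addition.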

[16] = read-out: Epidermal growth factor receptor (EGFR), EGFR (gene 1956); experiment: BSK_hDFCGF_EGFR: BioMAP Diversity Plus: hDFCGF Assay for Epidermal growth factor receptor (EGFR) Biomarker Activity (AID 2283057); conditions: primary human foreskin fibroblasts; actives raise or lower the signal
Summary of the method: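 ELISA readout of EGFR on human dermal fibroblasts (primary foreskin cells), 24 h post-dosing; bidirectional curve fit vs DMSO baseline, gain or loss of signal scored.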

[17] = read-out: Interleukin-8 (IL8), CXCL8 (gene 3576); experiment: BSK_hDFCGF_IL8: BioMAP Diversity Plus: hDFCGF Assay for Interleukin-8 (IL8) Biomarker Activity (AID 2283058); conditions: primary human foreskin fibroblasts; actives raise or lower the signal
Summary of the method: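 Fibroblast monolayers (human foreskin, hDFCGF) received test chemical for 24 h before ELISA detection of IL-8; either increases or decreases relative to DMSO count as activity.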

[18] = BSK_hDFCGF_Proliferation: Cell Proliferation Assessment in the BioMAP Diversity Plus: hDFCGF Assay (AID 2283059); conditions: primary human foreskin fibroblasts;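 note: curves fitted for both rise and fall of signal versus DMSO baseline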
Summary of the method: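 Primary human foreskin fibroblasts, sub-confluent; […]; 10% TCA fix, 0.1% SRB stain, A560 total protein. Gain/loss fitted bidirectionally vs DMSO control.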

[19] = read-out: Macrophage colony-stimulating factor (MCSF), CSF1 (gene 1435); experiment: BSK_hDFCGF_MCSF: BioMAP Diversity Plus: hDFCGF Assay for Macrophage colony-stimulating factor (MCSF) Biomarker Activity (AID 2283060); conditions: primary human foreskin fibroblasts; actives raise or lower the signal
Summary of the method: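 fibroblasts (human foreskin, primary), 24 h post-dose; M-CSF by ELISA; bidirectional fit, DMSO = baseline.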

[20] = BSK_hDFCGF_SRB: Viability Assessment in the BioMAP Diversity Plus: hDFCGF Assay (AID 2283061); conditions: primary human foreskin fibroblasts;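 note: cells exposed to compound for 24 h before the read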
Summary of the method: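 SRB-based viability read on primary human skin fibroblasts at 24 h: TCA fixation, 0.1% dye, 560 nm. Gain or loss of signal is fitted against the DMSO negative control.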

Measured: AC50

CCON=C(CC)C1=C(O)CC(c2c(C)cc(C)cc2C)CC1=O (configuration not stated)
inactive: all assays above

CO/C=C(/C(=O)OC)c1ccccc1Oc1cc(Oc2ccccc2C#N)ncn1
active: [5] 30.7 µM and 37.9 µM and 37.6 µM | [6] 13.5 µM and 27.1 µM and 13.9 µM | [15] 16.9 µM [middle of 4 runs] | [18] 30.2 µM and 34.3 µM and 25.5 µM
inactive: [1] | [2] | [3] | [4] | [5] | [6] | [7] | [8] | [9] | [10] | [11] | [13] | [14] | [16] | [17] | [18] | [19] | [20]

CCCCOC(=O)c1ccccc1C(=O)OCCCC
active: [3] 0.767 µM | [6] 34.9 µM | [10] 11 µM | [15] 10.9 µM | [19] 12 µM
inactive: [1] | [2] | [3] | [4] | [5] | [6] | [7] | [8] | [9] | [10] | [11] | [13] | [14] | [15] | [16] | [17] | [18] | [19] | [20]

COc1cnc(OC)n2nc(NS(=O)(=O)c3c(OCC(F)F)cccc3C(F)(F)F)nc12
active: [4] 16.8 µM
inactive: [1] | [2] | [3] | [4] | [5] | [6] | [7] | [8] | [9] | [10] | [11] | [12] | [13] | [14] | [15] | [16] | [17] | [18] | [19] | [20]

O=C(O)c1nc(Cl)ccc1Cl
inactive: [1] | [2] | [3] | [4] | [5] | [6] | [7] | [8] | [9] | [10] | [11] | [13] | [14] | [15] | [16] | [17] | [18] | [19] | [20]
active: [5] 147 nM
